Compounds with a hit are over-represented: about 1.7% of the library has one in this group of screens.
MRP-1 activ: activates MRP-1; H69AR cells + doxorubicin, viability rescue, CellTiter-Glo; viability increase, % at 10 µM; actives 0.61% (n = 140,000);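 active means viability gain under doxorubicin at or above a set limit, the compound median plus 3 SD, cut at about 4.7% in these data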;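 further: MRP-1 overexpressing cells given doxorubicin 25 µM after compound pretreatment; 18-22 h compound pretreatment then 72 h with doxorubicin before readout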
S1P2 blocker: blocks the human S1P2 receptor; O95136; actives 0.21% (n = 97,000); AID 736; inhibition, % at 5 µM; cell-based S1P2 antagonist assay, inhibition at 5 uM; in the data active means inhibition above about 45%;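 further: CRE beta-lactamase reporter cells expressing human S1P2 stimulated with S1P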
Target sequence (O95136 whole entry, looked up): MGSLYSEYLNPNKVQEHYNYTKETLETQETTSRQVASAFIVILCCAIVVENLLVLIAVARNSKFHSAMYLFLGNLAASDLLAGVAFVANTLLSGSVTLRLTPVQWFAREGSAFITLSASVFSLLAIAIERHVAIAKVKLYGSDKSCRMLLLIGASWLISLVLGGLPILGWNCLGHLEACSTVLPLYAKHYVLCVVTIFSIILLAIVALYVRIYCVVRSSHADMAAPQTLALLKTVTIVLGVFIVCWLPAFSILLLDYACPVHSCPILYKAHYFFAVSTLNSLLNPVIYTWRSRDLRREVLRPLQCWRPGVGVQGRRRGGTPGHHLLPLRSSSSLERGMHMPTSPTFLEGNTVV
GALR2 ag: agonists of human galanin receptor 2 (GALR2); O43603; GALR2-expressing cells, agonist activation read-out; activation, % (test concentration not listed); actives 0.48% (n = 140,000); AID 803; in the data active means activation above about 5%, passing the limit was not always enough
Target sequence (O43603 whole entry, looked up): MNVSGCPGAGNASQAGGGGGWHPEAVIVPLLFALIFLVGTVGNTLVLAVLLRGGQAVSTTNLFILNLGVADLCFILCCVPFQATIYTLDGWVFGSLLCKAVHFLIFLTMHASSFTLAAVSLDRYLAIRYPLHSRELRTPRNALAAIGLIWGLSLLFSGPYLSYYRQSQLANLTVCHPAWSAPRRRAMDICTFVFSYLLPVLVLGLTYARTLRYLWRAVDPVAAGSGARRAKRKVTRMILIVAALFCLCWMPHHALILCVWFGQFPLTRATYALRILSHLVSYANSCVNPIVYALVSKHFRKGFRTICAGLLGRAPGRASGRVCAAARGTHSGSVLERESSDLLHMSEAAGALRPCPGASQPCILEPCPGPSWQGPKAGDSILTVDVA
S1P2 agonist: agonists of human S1P2 receptor. O95136. AID 729. S1P2-expressing cell line, agonist reporter read-out. actives 0.46% (n = 97,000). activation, % at 4.5 µM; in the data active means activation above about 16%
MRP resist rev: reverses drug resistance mediated by MRP | H69AR cells + 2 uM doxorubicin, CellTiter-Glo, 72 h | differential viability (reversal), % at 10 µM | AID 602 | actives 0.04% (n = 85,000);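 active means viability drop by adding the cancer drug above about 55%, with treated viability meeting a 40% cutoff, limit read from the data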;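 further: larger differential means the compound sensitizes cells more to doxorubicin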
GALR2 blocker: GALR2 (human) receptor antagonism; inhibition, % at 4 µM; actives 0.39% (n = 140,000); O43603; GALR2-expressing cells, antagonist mode; in the data active means inhibition above about 27%;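 further: cells stimulated with galanin 1-16 at roughly its EC80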
GALR2 agon conf: confirmation of human galanin receptor 2 (GALR2) agonists; shares compounds with GALR2 ag; GALR2-expressing cells, agonist activation; activation, % at 5.6 µM; actives 10% (n = 460); in the data active means activation above about 8.4%
BLA activ ctr: activates beta-lactamase reporter in GALR2 agonist counterscreen; activation, % at 5.6 µM; actives 10% (n = 460); CHO NFAT-bla reporter, beta-lactamase FRET activation; shares compounds with GALR2 ag;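 active means activation above the screen-wide mean activation plus 3 SD, cut at about 8% in these data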
Each line names hits and unclear results; the compound was inactive in the other large screens (follow-up assays come after a bar, where shown).

Cc1ccc(S(=O)(=O)Cn2nnnc2C(c2ccccc2)N2CCN(c3ccccc3)CC2)cc1 (configuration not stated)	GALR2 ag 29 | GALR2 agon conf inactive | BLA activ ctr inactive
O=C1/C(=C/c2ccco2)CCc2ccccc21	none (no result: S1P2 blocker, S1P2 agonist, MRP resist rev)
COc1cc2c(C)nc3onc(-c4ccccc4)c3c2cc1OC	none
Cc1ccc(N2CCN(C(=O)c3ccccc3NC(=O)/C=C\C(=O)O)CC2)cc1	none (no result: MRP resist rev)
CCN(CC)S(=O)(=O)c1cccc(C(=O)N[C@H](C(=O)OCC(N)=O)C(C)C)c1	none
CC1CN(C2CCN(S(=O)(=O)Cc3ccccc3)CC2)CC(C)O1 (configuration not stated)	none | GALR2 agon conf inactive | BLA activ ctr inactive
CSC1=NC2(CC(c3ccccc3)Oc3cc(O)ccc32)CC(C)(C)N1 (configuration not stated)	GALR2 ag 20 | GALR2 agon conf 9.2 | BLA activ ctr 78
Cc1cc(C)c(S(=O)(=O)c2ccccc2)c(Cl)n1	none (no result: MRP resist rev)
COC(=O)CCC(=O)NC(=S)Nc1sc(C)c(C)c1C(N)=O	none (no result: S1P2 blocker, S1P2 agonist, MRP resist rev)
CC(C)C(NC(=O)OCc1ccccc1)C(=O)NCc1ccc(C(=O)O)cc1 (configuration not stated)	none (no result: S1P2 blocker, S1P2 agonist, MRP resist rev)
COc1ccc(C(=O)OC(C)C(=O)Nc2cc(C(F)(F)F)ccc2Cl)c(OC)c1OC (configuration not stated)	none (no result: S1P2 blocker, S1P2 agonist, MRP resist rev)
CC(C)c1ccc(/C=C(\c2nc3ccccc3[nH]2)S(=O)(=O)c2ccccc2)cc1	none (no result: S1P2 blocker, S1P2 agonist, MRP resist rev)
Cc1nc(N2CCOCC2)c(C#N)c2c1COC(C)(C)C2	none
O=C(CNc1ccc2ccccc2c1)N/N=C/C=C/c1cccc([N+](=O)[O-])c1	none (no result: S1P2 blocker, S1P2 agonist, MRP resist rev)
Cc1ccccc1Nc1nc(-c2sc(NC(=O)c3ccccc3)nc2C)cs1	GALR2 ag 19 (no result: MRP resist rev) | GALR2 agon conf inactive | BLA activ ctr inactive
CCCN1C(=O)/C(=C2\SC(N3CCCCC3)=NC2=O)c2ccccc21	GALR2 ag 59 | GALR2 agon conf inactive | BLA activ ctr inactive
Cc1n[nH]c(C)c1N1C(=O)c2cccc3cc(Br)cc(c23)C1=O	none
CCOc1cc(/C=N/NC(=S)Nc2ccccc2C(F)(F)F)ccc1OCC(=O)N1CCOCC1	none (no result: S1P2 blocker, S1P2 agonist, MRP resist rev)
Cc1ccc(NC(=O)c2ccccc2N(C)S(C)(=O)=O)cc1C	none
CCN(CC)c1ccc2cc(C(=O)Nc3cccnc3N3CCOCC3)c(=O)oc2c1	none (no result: MRP-1 activ, S1P2 blocker, GALR2 ag, S1P2 agonist, GALR2 blocker)
C=CCN1C(=O)C(CC(=O)Nc2ccc(OC)cc2)N(Cc2ccco2)C1=S (configuration not stated)	GALR2 ag 16 (no result: MRP resist rev) | GALR2 agon conf inactive | BLA activ ctr inactive
CSCCC(Nc1ncnc2ccc(Br)cc12)C(=O)O (configuration not stated)	none
CCc1ccc(NC(=O)CSc2nnc(CC)c(CC)n2)cc1	GALR2 ag 22 | GALR2 agon conf inactive | BLA activ ctr inactive
c1ccc(-c2cn3nc(-c4ccccc4)c(-c4ccccc4)nc3n2)cc1	none (no result: MRP resist rev) | GALR2 agon conf inactive | BLA activ ctr inactive
COc1ccc(C2=NOC(C(=O)NCc3ccc(F)cc3)C2)cc1OC (configuration not stated)	none | GALR2 agon conf inactive | BLA activ ctr inactive
CCOc1cc(NC(=O)C2CCCCC2)c(OCC)cc1NC(=O)c1ccco1	GALR2 ag 32 | GALR2 agon conf inactive | BLA activ ctr inactive
O=C(NCCc1ccccc1)C(=O)N/N=C/c1ccccc1C(F)(F)F	none | GALR2 agon conf inactive | BLA activ ctr inactive
CCN(CC)c1ccc2cc(C(C)=O)c(=O)oc2c1	none
CCCCCC(=O)N/N=C/c1cc(Br)c(O)c(OC)c1	none (no result: S1P2 blocker, S1P2 agonist, MRP resist rev)
COC(=O)C1=C(C)Nc2ncnn2C1c1ccc(OCc2ccccc2)cc1 (configuration not stated)	GALR2 ag 104 (no result: S1P2 blocker, S1P2 agonist) | GALR2 agon conf inactive | BLA activ ctr inactive
CC(C)C(c1nnnn1C(C)(C)C)N1CCC(Cc2ccccc2)CC1 (configuration not stated)	none (no result: S1P2 blocker, S1P2 agonist, MRP resist rev)
Cc1ccc(C)c(N2CCN(c3ccc(N4C(=O)COCC4=O)cc3[N+](=O)[O-])CC2)c1	none (no result: S1P2 blocker, S1P2 agonist, MRP resist rev)
CCN(CC)CCNC(=O)c1ccc(N2CCCCC2)c(NS(=O)(=O)c2ccc(C)cc2)c1	GALR2 ag 19 | GALR2 agon conf inactive | BLA activ ctr inactive
COCCN1C=C(C(=O)OC)C(c2cc(Br)c(OC)c(OC)c2)C(C(=O)OC)=C1	none | GALR2 agon conf inactive | BLA activ ctr inactive
CC1CCN(c2nc(-c3ccco3)c3c(c2C#N)CC(C)(C)OC3)CC1	none (no result: S1P2 blocker, S1P2 agonist)
COc1ccc(-c2nnc(-c3ccc(OCC(C)C)cc3)o2)cc1	GALR2 ag 14 | GALR2 agon conf inactive | BLA activ ctr inactive
Cc1cccn2c(=O)c3cc(C(=O)NCc4cccnc4)c(=N)n(C(C)C)c3nc12	none | GALR2 agon conf inactive | BLA activ ctr inactive
Cc1nc(-c2cccc(S(=O)(=O)N3CCCC(C)C3)c2)cs1 (configuration not stated)	GALR2 ag 27 | GALR2 agon conf inactive | BLA activ ctr inactive
COc1ccccc1[C@@H]1C(c2cccc(Cl)c2)=NN(c2ccc(Br)cc2)[C@H]1C(=O)N1CCOC1=O	GALR2 ag 18 (no result: S1P2 blocker, S1P2 agonist, MRP resist rev) | GALR2 agon conf 23 | BLA activ ctr 46
COc1ccc(Nc2cc(C(=O)NCc3ccco3)c3ccccc3n2)cc1	GALR2 ag 9.7 (no result: S1P2 blocker, S1P2 agonist, MRP resist rev) | GALR2 agon conf inactive | BLA activ ctr inactive
COC(=O)c1c(C)[nH]c(C(=O)CSc2nnnn2-c2ccccc2)c1C	GALR2 ag 99 | GALR2 agon conf inactive | BLA activ ctr inactive
O=C(N/N=C/c1ccccc1)c1sccc1OCc1ccc(F)cc1	none (no result: MRP resist rev)
CCN(CC)S(=O)(=O)c1ccc(N/N=C/c2cc(OC)c(OC)cc2OC)nc1	GALR2 ag 49 (no result: S1P2 blocker, S1P2 agonist, MRP resist rev) | GALR2 agon conf 21 | BLA activ ctr 33
CCOC(=O)c1ccc(Oc2nc(N(C)C)nc(N(C)C)n2)cc1	none
COC(=O)N/N=C\c1ccc(-c2cc(Cl)c(Cl)cc2Cl)o1	none (no result: S1P2 blocker, S1P2 agonist, MRP resist rev)
O=C(COc1ccccc1)Nc1sc2c(c1C(=O)NCc1cccnc1)CCCC2	none (no result: MRP resist rev) | GALR2 agon conf inactive | BLA activ ctr inactive
Cc1c(Br)c([N+](=O)[O-])nn1C(C)C(=O)N1CCCc2ccccc21 (configuration not stated)	none (no result: MRP resist rev)
CCOC(=O)/C(=C/c1ccc(N2CCC(c3ccccc3)=N2)cc1)C(C)=O	GALR2 ag 14 (no result: S1P2 blocker, S1P2 agonist, MRP resist rev) | GALR2 agon conf inactive | BLA activ ctr 11
COC(=O)c1ccc(N2CCCCC2)c(NS(=O)(=O)c2ccc(C)cc2)c1	GALR2 ag 18 | GALR2 agon conf inactive | BLA activ ctr inactive
CCN(CC)S(=O)(=O)c1ccc(N/N=C/c2ccc(OC)c(OC)c2OC)nc1	none (no result: S1P2 blocker, S1P2 agonist, MRP resist rev)
